In PMC12864922, “TDP-43 directly inhibits mRNA accumulation in neurites through modulation of mRNA stability”:
In all, about 9,900 sequences were measured (“r (bound/input frequency ratio)”: median about 0.7, highest 2% from about 6.5 on). The sample holds the highest values, similar sequences and a random draw of the others, so the mix is not that of the screen.

B1: ENSMUSG00000029028.14|Lrrc47 (ssRNA)
RNA: GGGAGUUCUACAGUCCGACGAUCGCUUCGAUAUCCGCAUGCUACCACGUGACUGUGGUCCGCUGACAGGCUCCUGUAGGUGUGGGUGUGCUGUAGGUGUCUGUGUGGGUGUGGGUGUGCUGUAGGUGUCUGUGUGGGUGUGGGUGUGCUAUAGGUAUCUGUGGGUGUGCUGUAGGUGUCUGUGUGGGUGUGCUGUAGGUGUCUGUGUAGGUGUGGGUGUGCUGUAGGUGUCUGUGUGGGUGUGCUAGGUGUCUGUAUAGGUGUGGGUGUGCUGUAGAUGUCUGUGUAGGUAUGGGUGUGCUGUCUCUUGCGGUCGCACUAGUGUGGAAUUCUCGGGUGUCAAGG
B2: ENSMUSG00000029028.15|Lrrc47 (ssRNA)
RNA: GGGAGUUCUACAGUCCGACGAUCGCUUCGAUAUCCGCAUGCUAGACUGUGGUCCGCUGACAGGCUCCUGUAGGUGUGGGUGUGCUGUAGGUGUCUGUGUGGGUGUGGGUGUGCUGUAGGUGUCUGUGUGGGUGUGGGUGUGCUAUAGGUAUCUGUGGGUGUGCUGUAGGUGUCUGUGUGGGUGUGCUGUAGGUGUCUGUGUAGGUGUGGGUGUGCUGUAGGUGUCUGUGUGGGUGUGCUAGGUGUCUGUAUAGGUGUGGGUGUGCUGUAGAUGUCUGUGUAGGUAUGGGUGUGCUGUAGAUCUCUCUUGCGGUCGCACUAGUGUGGAAUUCUCGGGUGUCAAGG
B3: ENSMUSG00000029028.22|Lrrc47 (ssRNA)
RNA: GGGAGUUCUACAGUCCGACGAUCGCUUCGAUAUCCGCAUGCUAGUAGGUGUCUGUGUGGGUGUGGGUGUGCUGUAGGUGUCUGUGUGGGUGUGGGUGUGCUAUAGGUAUCUGUGGGUGUGCUGUAGGUGUCUGUGUGGGUGUGCUGUAGGUGUCUGUGUAGGUGUGGGUGUGCUGUAGGUGUCUGUGUGGGUGUGCUAGGUGUCUGUAUAGGUGUGGGUGUGCUGUAGAUGUCUGUGUAGGUAUGGGUGUGCUGUAGAUCUUUGUAGGUGUAGGUAUGCUGUAGGUAUCUGGGUGUGGGUAUGCUCUUGCGGUCGCACUAGUGUGGAAUUCUCGGGUGUCAAGG
B4: ENSMUSG00000029028.18|Lrrc47 (ssRNA)
RNA: GGGAGUUCUACAGUCCGACGAUCGCUUCGAUAUCCGCAUGCUAGGCUCCUGUAGGUGUGGGUGUGCUGUAGGUGUCUGUGUGGGUGUGGGUGUGCUGUAGGUGUCUGUGUGGGUGUGGGUGUGCUAUAGGUAUCUGUGGGUGUGCUGUAGGUGUCUGUGUGGGUGUGCUGUAGGUGUCUGUGUAGGUGUGGGUGUGCUGUAGGUGUCUGUGUGGGUGUGCUAGGUGUCUGUAUAGGUGUGGGUGUGCUGUAGAUGUCUGUGUAGGUAUGGGUGUGCUGUAGAUCUUUGUAGGUGUAGGUAUGCCUCUUGCGGUCGCACUAGUGUGGAAUUCUCGGGUGUCAAGG
B5: ENSMUSG00000029028.17|Lrrc47 (ssRNA)
RNA: GGGAGUUCUACAGUCCGACGAUCGCUUCGAUAUCCGCAUGCUACUGACAGGCUCCUGUAGGUGUGGGUGUGCUGUAGGUGUCUGUGUGGGUGUGGGUGUGCUGUAGGUGUCUGUGUGGGUGUGGGUGUGCUAUAGGUAUCUGUGGGUGUGCUGUAGGUGUCUGUGUGGGUGUGCUGUAGGUGUCUGUGUAGGUGUGGGUGUGCUGUAGGUGUCUGUGUGGGUGUGCUAGGUGUCUGUAUAGGUGUGGGUGUGCUGUAGAUGUCUGUGUAGGUAUGGGUGUGCUGUAGAUCUUUGUAGGUGUAGCUCUUGCGGUCGCACUAGUGUGGAAUUCUCGGGUGUCAAGG
B6: ENSMUSG00000029028.16|Lrrc47 (ssRNA)
RNA: GGGAGUUCUACAGUCCGACGAUCGCUUCGAUAUCCGCAUGCUAGGUCCGCUGACAGGCUCCUGUAGGUGUGGGUGUGCUGUAGGUGUCUGUGUGGGUGUGGGUGUGCUGUAGGUGUCUGUGUGGGUGUGGGUGUGCUAUAGGUAUCUGUGGGUGUGCUGUAGGUGUCUGUGUGGGUGUGCUGUAGGUGUCUGUGUAGGUGUGGGUGUGCUGUAGGUGUCUGUGUGGGUGUGCUAGGUGUCUGUAUAGGUGUGGGUGUGCUGUAGAUGUCUGUGUAGGUAUGGGUGUGCUGUAGAUCUUUGUAGCUCUUGCGGUCGCACUAGUGUGGAAUUCUCGGGUGUCAAGG
B7: ENSMUSG00000029028.23|Lrrc47 (ssRNA)
RNA: GGGAGUUCUACAGUCCGACGAUCGCUUCGAUAUCCGCAUGCUAGUCUGUGUGGGUGUGGGUGUGCUGUAGGUGUCUGUGUGGGUGUGGGUGUGCUAUAGGUAUCUGUGGGUGUGCUGUAGGUGUCUGUGUGGGUGUGCUGUAGGUGUCUGUGUAGGUGUGGGUGUGCUGUAGGUGUCUGUGUGGGUGUGCUAGGUGUCUGUAUAGGUGUGGGUGUGCUGUAGAUGUCUGUGUAGGUAUGGGUGUGCUGUAGAUCUUUGUAGGUGUAGGUAUGCUGUAGGUAUCUGGGUGUGGGUAUGCUGUAGCUCUUGCGGUCGCACUAGUGUGGAAUUCUCGGGUGUCAAGG
B8: ENSMUSG00000029028.27|Lrrc47 (ssRNA)
RNA: GGGAGUUCUACAGUCCGACGAUCGCUUCGAUAUCCGCAUGCUAUAGGUGUCUGUGUGGGUGUGGGUGUGCUAUAGGUAUCUGUGGGUGUGCUGUAGGUGUCUGUGUGGGUGUGCUGUAGGUGUCUGUGUAGGUGUGGGUGUGCUGUAGGUGUCUGUGUGGGUGUGCUAGGUGUCUGUAUAGGUGUGGGUGUGCUGUAGAUGUCUGUGUAGGUAUGGGUGUGCUGUAGAUCUUUGUAGGUGUAGGUAUGCUGUAGGUAUCUGGGUGUGGGUAUGCUGUAGAUGUCUGUGUAGGUGUGGAUAUGCCUCUUGCGGUCGCACUAGUGUGGAAUUCUCGGGUGUCAAGG
B9: ENSMUSG00000029028.33|Lrrc47 (ssRNA)
RNA: GGGAGUUCUACAGUCCGACGAUCGCUUCGAUAUCCGCAUGCUACUGUGGGUGUGCUGUAGGUGUCUGUGUGGGUGUGCUGUAGGUGUCUGUGUAGGUGUGGGUGUGCUGUAGGUGUCUGUGUGGGUGUGCUAGGUGUCUGUAUAGGUGUGGGUGUGCUGUAGAUGUCUGUGUAGGUAUGGGUGUGCUGUAGAUCUUUGUAGGUGUAGGUAUGCUGUAGGUAUCUGGGUGUGGGUAUGCUGUAGAUGUCUGUGUAGGUGUGGAUAUGCUGUAGGUAUCUGGGUGUGCUGUAGGUGUCUGUGUGGCUCUUGCGGUCGCACUAGUGUGGAAUUCUCGGGUGUCAAGG

Target: TDP-43 (Homo sapiens, UniProt Q13148 1-414)
Sequence (Q13148 whole entry): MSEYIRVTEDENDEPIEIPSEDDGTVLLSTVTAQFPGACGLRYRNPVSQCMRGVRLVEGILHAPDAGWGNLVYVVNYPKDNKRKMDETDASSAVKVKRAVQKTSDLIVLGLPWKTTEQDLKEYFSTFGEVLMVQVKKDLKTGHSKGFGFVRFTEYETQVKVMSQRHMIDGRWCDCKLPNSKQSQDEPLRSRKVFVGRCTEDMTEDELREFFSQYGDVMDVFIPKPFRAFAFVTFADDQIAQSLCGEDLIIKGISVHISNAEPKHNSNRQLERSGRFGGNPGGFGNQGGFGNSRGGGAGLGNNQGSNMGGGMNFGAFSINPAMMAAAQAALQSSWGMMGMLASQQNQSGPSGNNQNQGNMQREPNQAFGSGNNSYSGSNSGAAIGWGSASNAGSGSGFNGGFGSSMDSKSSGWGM
Test: RNA Bind-n-Seq with designed 260-mer pool; 25 mM Tris-HCl, 150 mM KCl, 3 mM MgCl2, BSA (printed 500 mg/mL), 20 units/mL SUPERase IN; pH not stated; 500 nM RNA pool, 1 h, 4 C; TDP-43 5, 50, 500 nM; high values mean tight binding
Conditions: protein: recombinant; tags: SBP (GST cleaved off with PreScission; pGEX-GST-SBP)
Method in brief: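 The incubation lasted 1 h at 4 °C and used 500 nM of an in vitro-transcribed 260-nt 3′ UTR oligo pool with recombinant SBP-tagged TDP-43 at 5, 50 or 500 nM immobilized on streptavidin beads. It took place in 25 mM Tris-HCl, 150 mM KCl, 3 mM MgCl2, BSA and SUPERase IN. Bound RNA was washed, eluted with biotin, converted to cDNA, PCR-amplified and sequenced to give R, each oligo's normalized abundance in the bound sample divided by that in input. Two independent protein batches provided the duplicates.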

| Binder | binding signal |
| --- | --- |
| B1 | 6.07 R (bound/input frequency ratio) |
| B2 | 6.93 R (bound/input frequency ratio) |
| B3 | 5.37 R (bound/input frequency ratio) |
| B4 | 5.03 R (bound/input frequency ratio) |
| B5 | 8.61 R (bound/input frequency ratio) |
| B6 | 6.62 R (bound/input frequency ratio) |
| B7 | 5.87 R (bound/input frequency ratio) |
| B8 | 5.47 R (bound/input frequency ratio) |
| B9 | 5.4 R (bound/input frequency ratio) |
